Assay results as given in the supplement of paper PMC10849652.
About 7,900 targets were measured; listed, in parts, are those with a hit and a random draw of the rest. About 0.6% of all pairs of compound and target were hits.

Compound: Cc1cc(Nc2cc(N3CCN(C)CC3)nc(Sc3ccc(NC(=O)C4CC4)cc3)n2)n[nH]1 [tozasertib]
Test: log2 fold change, soluble protein after heating vs DMSO (PISA); higher = thermal stabilisation; K562 cells, 10 uM, 30 min; active = over 0.2 and 3.5 SD of the protein, either way, in both replicates (recomputed)
In short: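 K562 cells at 2×10^6 cells/mL were treated with 10 μM compound for 30 min. Aliquots were heated for 3 min across 48°C-58°C, pooled, and extracted in PBS with 0.5% NP-40 at 4°C; soluble protein was the supernatant after 21,000xg for 90 min. Soluble protein was quantified by TMTpro 16plex LC-MS/MS with channel sums equalised, and reported as log2 fold change in thermal stability against DMSO controls, with values from duplicates.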

UniProt P14635, sequence (P14635 whole entry, looked up): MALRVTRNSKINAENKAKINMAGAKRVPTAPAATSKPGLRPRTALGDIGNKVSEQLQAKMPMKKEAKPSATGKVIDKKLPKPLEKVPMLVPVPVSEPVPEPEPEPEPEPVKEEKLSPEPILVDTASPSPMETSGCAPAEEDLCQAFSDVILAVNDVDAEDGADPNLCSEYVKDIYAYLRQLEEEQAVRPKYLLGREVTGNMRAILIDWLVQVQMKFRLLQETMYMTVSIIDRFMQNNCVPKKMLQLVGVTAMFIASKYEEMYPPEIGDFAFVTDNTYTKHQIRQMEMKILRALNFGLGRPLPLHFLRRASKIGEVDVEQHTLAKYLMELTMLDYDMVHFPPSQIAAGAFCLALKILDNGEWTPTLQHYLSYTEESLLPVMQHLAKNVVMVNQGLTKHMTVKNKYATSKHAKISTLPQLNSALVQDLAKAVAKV
UniProt P21964, sequence (P21964 whole entry, looked up): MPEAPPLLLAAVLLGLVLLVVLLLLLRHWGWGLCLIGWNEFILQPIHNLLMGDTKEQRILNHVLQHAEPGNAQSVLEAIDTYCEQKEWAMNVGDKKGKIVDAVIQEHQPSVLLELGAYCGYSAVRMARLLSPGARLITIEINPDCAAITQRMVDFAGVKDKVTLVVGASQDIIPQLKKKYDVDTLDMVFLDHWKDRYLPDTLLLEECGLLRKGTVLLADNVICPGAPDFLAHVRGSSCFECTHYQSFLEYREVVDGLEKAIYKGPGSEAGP
UniProt Q96LT7, sequence (Q96LT7 whole entry, looked up): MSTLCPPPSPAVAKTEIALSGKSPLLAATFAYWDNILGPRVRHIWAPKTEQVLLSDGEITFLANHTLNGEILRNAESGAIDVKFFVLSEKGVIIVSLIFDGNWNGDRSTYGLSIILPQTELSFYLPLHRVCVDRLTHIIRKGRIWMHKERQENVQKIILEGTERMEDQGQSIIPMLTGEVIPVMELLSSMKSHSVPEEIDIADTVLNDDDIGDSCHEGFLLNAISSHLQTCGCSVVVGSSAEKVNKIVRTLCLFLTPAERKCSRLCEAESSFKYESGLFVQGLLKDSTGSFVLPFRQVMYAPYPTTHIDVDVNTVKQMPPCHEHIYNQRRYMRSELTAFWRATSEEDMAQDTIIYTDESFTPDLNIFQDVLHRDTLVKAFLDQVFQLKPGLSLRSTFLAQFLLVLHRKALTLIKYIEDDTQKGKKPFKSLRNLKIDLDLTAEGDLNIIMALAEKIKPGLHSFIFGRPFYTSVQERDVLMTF
UniProt Q13057, sequence (Q13057 whole entry, looked up): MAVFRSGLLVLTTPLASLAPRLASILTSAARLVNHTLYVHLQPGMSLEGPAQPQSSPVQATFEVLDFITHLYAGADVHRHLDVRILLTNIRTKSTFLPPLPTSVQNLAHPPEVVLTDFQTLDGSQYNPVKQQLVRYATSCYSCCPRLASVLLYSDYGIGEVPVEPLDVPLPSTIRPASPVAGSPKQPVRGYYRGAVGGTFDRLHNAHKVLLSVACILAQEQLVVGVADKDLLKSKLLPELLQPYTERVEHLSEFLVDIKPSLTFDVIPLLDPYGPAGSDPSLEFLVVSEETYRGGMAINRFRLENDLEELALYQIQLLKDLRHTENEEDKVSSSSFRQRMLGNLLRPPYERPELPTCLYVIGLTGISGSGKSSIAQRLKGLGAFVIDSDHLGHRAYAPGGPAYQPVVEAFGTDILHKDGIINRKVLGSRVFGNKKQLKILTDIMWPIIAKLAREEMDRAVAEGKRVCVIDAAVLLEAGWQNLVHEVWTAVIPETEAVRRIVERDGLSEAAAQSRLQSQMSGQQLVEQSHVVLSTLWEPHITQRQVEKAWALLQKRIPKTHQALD
UniProt O15182, sequence (O15182 whole entry, looked up): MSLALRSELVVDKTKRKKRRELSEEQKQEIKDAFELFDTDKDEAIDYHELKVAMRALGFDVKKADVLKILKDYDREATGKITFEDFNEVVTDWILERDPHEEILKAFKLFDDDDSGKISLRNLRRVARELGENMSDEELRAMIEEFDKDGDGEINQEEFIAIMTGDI
UniProt Q14004, sequence (Q14004 whole entry, looked up): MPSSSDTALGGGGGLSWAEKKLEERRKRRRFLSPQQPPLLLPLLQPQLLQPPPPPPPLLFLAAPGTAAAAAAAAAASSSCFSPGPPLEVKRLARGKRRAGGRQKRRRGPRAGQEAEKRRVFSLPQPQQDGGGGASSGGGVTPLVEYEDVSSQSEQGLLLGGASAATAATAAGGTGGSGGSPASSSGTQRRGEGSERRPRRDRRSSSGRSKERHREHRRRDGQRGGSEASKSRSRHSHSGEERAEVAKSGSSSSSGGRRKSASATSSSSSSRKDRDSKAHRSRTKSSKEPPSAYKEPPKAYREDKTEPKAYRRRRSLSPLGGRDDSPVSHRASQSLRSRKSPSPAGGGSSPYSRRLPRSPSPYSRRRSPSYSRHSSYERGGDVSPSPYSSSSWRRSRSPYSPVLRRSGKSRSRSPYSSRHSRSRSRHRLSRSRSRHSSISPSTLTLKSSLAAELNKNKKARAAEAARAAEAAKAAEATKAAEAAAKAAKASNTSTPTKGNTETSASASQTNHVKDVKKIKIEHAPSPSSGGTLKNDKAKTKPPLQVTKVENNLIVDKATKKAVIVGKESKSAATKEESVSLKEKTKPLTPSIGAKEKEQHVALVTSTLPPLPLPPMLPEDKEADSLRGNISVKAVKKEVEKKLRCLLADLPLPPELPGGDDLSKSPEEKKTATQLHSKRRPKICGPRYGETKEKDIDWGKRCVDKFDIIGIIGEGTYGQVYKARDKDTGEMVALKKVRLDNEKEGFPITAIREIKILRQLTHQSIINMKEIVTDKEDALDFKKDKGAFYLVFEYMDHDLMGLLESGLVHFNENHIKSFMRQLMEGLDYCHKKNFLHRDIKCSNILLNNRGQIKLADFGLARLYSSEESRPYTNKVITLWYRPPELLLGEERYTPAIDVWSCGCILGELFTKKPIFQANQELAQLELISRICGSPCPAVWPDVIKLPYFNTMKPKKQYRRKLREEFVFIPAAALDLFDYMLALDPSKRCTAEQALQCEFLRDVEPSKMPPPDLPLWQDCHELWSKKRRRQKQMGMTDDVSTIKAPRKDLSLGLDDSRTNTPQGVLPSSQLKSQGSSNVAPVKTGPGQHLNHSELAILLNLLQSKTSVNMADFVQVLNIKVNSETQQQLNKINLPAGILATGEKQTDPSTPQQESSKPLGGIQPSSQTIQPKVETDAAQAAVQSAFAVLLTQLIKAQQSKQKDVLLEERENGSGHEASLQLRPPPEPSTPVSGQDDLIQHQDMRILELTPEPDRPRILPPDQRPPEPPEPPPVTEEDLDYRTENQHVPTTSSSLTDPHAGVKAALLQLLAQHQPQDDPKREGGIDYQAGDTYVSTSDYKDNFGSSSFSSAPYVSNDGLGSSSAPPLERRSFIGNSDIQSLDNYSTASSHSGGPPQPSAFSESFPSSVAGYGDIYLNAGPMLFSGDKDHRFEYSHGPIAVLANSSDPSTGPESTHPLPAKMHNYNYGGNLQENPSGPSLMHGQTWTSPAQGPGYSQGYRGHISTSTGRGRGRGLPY
UniProt P51790, sequence (P51790 whole entry, looked up): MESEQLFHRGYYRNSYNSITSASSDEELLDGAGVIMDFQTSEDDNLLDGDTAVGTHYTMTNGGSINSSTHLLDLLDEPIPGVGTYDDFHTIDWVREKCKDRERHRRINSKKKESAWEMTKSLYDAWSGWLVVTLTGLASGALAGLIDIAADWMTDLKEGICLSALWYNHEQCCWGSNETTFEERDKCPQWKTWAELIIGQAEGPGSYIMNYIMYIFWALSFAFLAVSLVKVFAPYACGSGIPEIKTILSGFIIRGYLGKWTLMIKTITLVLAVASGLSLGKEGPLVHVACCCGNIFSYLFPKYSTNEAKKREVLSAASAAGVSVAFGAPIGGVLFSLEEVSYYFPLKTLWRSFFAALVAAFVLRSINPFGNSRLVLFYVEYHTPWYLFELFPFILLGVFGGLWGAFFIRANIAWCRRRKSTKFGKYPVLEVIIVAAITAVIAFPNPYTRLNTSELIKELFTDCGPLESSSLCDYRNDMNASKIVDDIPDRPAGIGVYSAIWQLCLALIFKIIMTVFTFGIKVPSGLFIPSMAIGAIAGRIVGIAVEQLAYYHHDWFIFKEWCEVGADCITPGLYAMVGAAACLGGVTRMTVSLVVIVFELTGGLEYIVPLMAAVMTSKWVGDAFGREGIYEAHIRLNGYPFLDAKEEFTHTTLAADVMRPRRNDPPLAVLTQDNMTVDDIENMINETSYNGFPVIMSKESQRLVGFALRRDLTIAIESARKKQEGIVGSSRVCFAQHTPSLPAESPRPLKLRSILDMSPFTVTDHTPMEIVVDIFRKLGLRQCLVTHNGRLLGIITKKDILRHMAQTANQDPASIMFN
UniProt Q01459, sequence (Q01459 whole entry, looked up): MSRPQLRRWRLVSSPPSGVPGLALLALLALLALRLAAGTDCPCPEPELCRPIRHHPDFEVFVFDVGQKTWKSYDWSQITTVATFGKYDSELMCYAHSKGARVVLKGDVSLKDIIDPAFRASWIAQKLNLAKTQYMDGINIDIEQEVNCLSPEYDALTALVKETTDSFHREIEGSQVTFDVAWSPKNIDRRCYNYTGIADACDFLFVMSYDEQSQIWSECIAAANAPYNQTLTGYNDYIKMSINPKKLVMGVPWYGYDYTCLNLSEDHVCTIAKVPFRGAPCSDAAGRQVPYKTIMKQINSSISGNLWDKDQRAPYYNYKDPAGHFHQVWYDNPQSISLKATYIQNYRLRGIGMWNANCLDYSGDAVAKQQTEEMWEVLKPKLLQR
UniProt P48729, sequence (P48729 whole entry, looked up): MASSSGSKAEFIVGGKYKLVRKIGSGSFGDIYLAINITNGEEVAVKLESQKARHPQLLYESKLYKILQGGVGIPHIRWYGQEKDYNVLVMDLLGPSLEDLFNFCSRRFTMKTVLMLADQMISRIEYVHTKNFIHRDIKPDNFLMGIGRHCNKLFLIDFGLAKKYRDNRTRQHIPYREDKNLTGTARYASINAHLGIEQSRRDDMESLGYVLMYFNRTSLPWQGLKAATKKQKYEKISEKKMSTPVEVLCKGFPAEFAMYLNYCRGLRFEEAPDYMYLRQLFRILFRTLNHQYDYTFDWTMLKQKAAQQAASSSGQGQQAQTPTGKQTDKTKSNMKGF

log2 fold change, inactive:
C9orf72 (UniProt Q96LT7) -0.019
CDK13 (UniProt Q14004) -0.118
CTBS (UniProt Q01459) 0.069
CCNB1 (UniProt P14635) -0.042
COMT (UniProt P21964) -0.028
CEPT1 (UniProt Q9Y6K0) -0.019
COPS4 (UniProt Q9BT78) 0.036
COASY isoform 2 (UniProt Q13057) -0.031
CNOT1 (UniProt A5YKK6) 0.045
CETN3 (UniProt O15182) 0.037
CPSF6 isoform 2 (UniProt Q16630) -0.03
CASTOR2 (UniProt A6NHX0) -0.113
CASC3 (UniProt O15234) -0.088
CLUH, A0A494C0R8 -0.11
CLTB (UniProt P09497) -0.011
CLCN3 isoform 2 (UniProt P51790) 0.002
CDC123 (UniProt O75794) -0.049
CD55 isoform 7 (UniProt P08174) 0.067
CLUH (UniProt O75153) -0.024
CSNK1A1 (UniProt P48729) -0.034
CNTN4 (UniProt Q8IWV2) -0.051
CDC42BPA isoform 6 (UniProt Q5VT25) -0.048
CDK5RAP1 (UniProt Q96SZ6) 0.003
